# Bioassay records as filed in PubChem.
# Methyltransferases = Primary Screen for Target Class Profiling of Small Molecule Inhibitors of Methyltransferases; purified enzyme, MTase-Glo SAH luminescence; hits give low values; calls only at 40 µM; 25,000 tested, 3.9% active; call rule not given here
#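 Each enzyme was reacted with SAM and its substrate, with compounds tested once at 40 uM; SAH formed was read by MTase-Glo luminescence.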
# MTase-Glo ctr = detection enzyme interference, methyltransferase counter-screen. shares compounds with Methyltransferases. MTase-Glo coupled enzymes, SAH conversion luminescence, no MTase. Potency, µM (series often up to 57.3 µM), actives largely listed as inhibitors. 180 tested, 6% active. AID 1745851; active means well fitted inhibition curve with a large enough effect
# Hits are given with their value; n = inactive; + = active, no number. The full list was thinned out, with hits kept by preference.
SMILES,Methyltransferases,others
CCCn1c(=O)c2cc(F)ccc2n2c(SCC(=O)NC3CCCCC3)nnc12,n,
COc1ccccc1CCNC(=O)c1cc2n(n1)CC(C)(C(=O)NC1CCCCCC1)N(C)C2=O (stereo unspecified),n,
Cc1ccc(NC(=O)Cn2nc3n(CCC(C)C)c(=O)c4ccccc4n3c2=O)c(Cl)c1,n,
CN(CC(=O)Nc1cccc(F)c1)S(=O)(=O)c1ccc2[nH]c3c(c2c1)CCCC3,n,
Cc1cc2c(cc3n2CC(C)(C(=O)NC2CCCCC2)N(CCc2ccccc2)C3=O)o1 (stereo unspecified),n,
c1ccc(-c2[nH]nc3ncc(-c4cn[nH]c4)nc23)cc1,+,MTase-Glo ctr=25µM
CC1CCN(S(=O)(=O)c2ccc3c(ccn3CCC(=O)NC(C)c3ccccc3)c2)CC1 (stereo unspecified),n,
CC1CCCCC1NC(=O)C1(C)Cn2c(ccc2-c2ccco2)C(=O)N1CCc1ccccc1 (stereo unspecified),n,
Cc1ccc(NC(=O)CSc2nnc3n(CCC(C)C)c(=O)c4ccccc4n23)cc1C,n,
O=C1CN(Cc2ccc(-c3ccccc3)cc2)CCN1c1ccc(Cl)nn1,n,
O=C1CN(Cc2cccc(F)c2)S(=O)(=O)c2ccccc2N1Cc1ccc(Cl)cc1,n,
O=C(Nc1nc2ccccc2n1CCc1ccccc1)c1ccccc1,n,
CN(C)c1ccc(-c2nnc3n(Cc4ccc(F)cc4)c(=O)c4ccccc4n23)cc1,n,
COc1cc(NS(=O)(=O)c2cc3c(cc2C)n(C)c(=O)n3C)cc(OC)c1,n,
CC1(C(=O)NC2CCCCCC2)Cn2c(cc3sccc32)C(=O)N1Cc1ccco1 (stereo unspecified),n,
Cc1ccc(NC(=O)N2CCc3c(c4ccccc4n3CC3CC3)C2)cc1,+,MTase-Glo ctr=n
Cn1c(=O)c2ccc(C(=O)NC3CCCC3)cc2n2c(=O)n(CC(=O)NC3CCCC3)nc12,n,
CCCn1c(=O)c2ccc(C(=O)NCC(C)C)cc2n2c(SCC(=O)Nc3ccc(F)cc3)nnc12,n,
CCc1ccc(-c2cc3n(n2)CC(C)(C(=O)NC2CCCCCC2)N(CCCOC(C)C)C3=O)cc1 (stereo unspecified),n,
CN1CCN2c3ccccc3Cc3ccccc3C2C1 (stereo unspecified),n,
CC1CCCN(c2nc3c(S(=O)(=O)c4ccccc4)nnn3c3ccc(Cl)cc23)C1 (stereo unspecified),n,
N#Cc1ccccc1-c1cc2c(ccn2Cc2ccncc2)c(N2CCOCC2)n1,+,MTase-Glo ctr=n
Cc1ccc2[nH]c(CN3CCC(c4cccc(C#N)c4)CC3)cc(=O)c2c1,n,
Cc1ccccc1CN1C(=O)c2cc3sccc3n2CC1(C)C(=O)NC1CCCCCC1 (stereo unspecified),n,
CC(=O)Nc1c2n(c3ccc(F)cc13)CC(C)(C(=O)NCCC(C)C)N(CCc1ccccc1)C2=O (stereo unspecified),n,
SMILES,Methyltransferases,others
c1ccc(CN2CCc3c(sc4ncnc(N5CCOCC5)c34)C2)cc1,+,MTase-Glo ctr=n
Cc1cc(Cl)ccc1NC1CN(C(=O)OC(C)(C)C)C1,n,
CCOc1cc2c(cn1)NCCN(Cc1ccncc1Cl)C2,n,
CC1CCC/C=C/C(=O)c2c(O)cc(O)cc2CC(=O)O1 (stereo unspecified),n,
COC(=O)C1=CO[C@@H](O[C@@H]2O[C@H](CO)[C@@H](O)[C@H](O)[C@H]2O)[C@@H]2[C@@H](C(=O)OC)[C@@H](O)C(O)[C@H]12 (stereo partly specified),n,
COc1ccc(N2CCN(C(=O)c3cc(NC(C)=O)cc4nc(C)ccc34)CC2)cc1,+,MTase-Glo ctr=n
C/C(=C\CCC(C)(C)O)CCO[C@@H]1O[C@H](CO[C@@H]2O[C@@H](C)[C@H](O)[C@@H](O)[C@H]2O)[C@@H](O)[C@H](O)[C@H]1O,n,
COC(=O)c1cc2n(n1)CC(C)(C(=O)NC1CCC(C)CC1)N(CCc1ccc(Cl)cc1)C2=O (stereo unspecified),n,
CC(C)Cn1c(=O)c2ccccc2n2c(=O)n(CC(=O)c3ccc(F)cc3)nc12,n,
COc1ccccc1C(=O)N1CCN(c2nccc(Nc3ccccc3Cl)n2)CC1,n,
Clc1cccc(-c2nnn3c2nc(NCc2ccc4c(c2)OCO4)c2ccccc23)c1,n,
CSCC1OC(n2cnc3c(=O)[nH]cnc32)C(O)C1O (stereo unspecified),n,
Cc1cccc(NC(=O)N2CCn3cccc3C2C)c1C (stereo unspecified),n,
Cc1cc2nn(CC(=O)Nc3cccc(Cl)c3)c(=O)n2c(Nc2ccc(F)cc2)n1,n,
O=C(CCc1nnc2n(Cc3ccc(F)cc3)c(=O)c3ccccc3n12)N1CCN(c2cccc(Cl)c2)CC1,n,
Cn1c(=O)n(C)c2cc(S(=O)(=O)N(Cc3ccco3)C(=O)c3cccnc3)ccc21,n,
CC(C)NC(=O)Cn1nc2nc(Nc3ccc(F)cc3)ccn2c1=O,n,
Clc1ccc(C2Nc3ccc(Br)cc3C3C=CCC32)cc1 (stereo unspecified),n,
Cc1ccc(CNC(=O)CSc2nnc3n(Cc4ccc(F)cc4)c(=O)c4ccccc4n23)cc1,n,
Nc1nc(NCc2ccc(Cl)cc2Cl)cc(C2CC(O)C2)n1 (stereo unspecified),+,MTase-Glo ctr=n
COc1ccc(S(=O)(=O)NC[C@H]2Cn3c(-c4ccc(Cl)cc4)cnc3CO2)cc1,+,MTase-Glo ctr=n
COc1cccc(N2C(=O)NC(=NC3CCCCC3)C23CCCN(CC2CCCCC2)C3)c1 (stereo unspecified),+,MTase-Glo ctr=n
COc1ccc(N2C(=O)c3cc4ccccc4n3CC2(C)C(=O)NC2CCCC2)cc1 (stereo unspecified),n,
CC1CCCC(NC(=O)C2(C)Cn3c(nc4ccccc43)C(=O)N2Cc2ccccc2F)C1C (stereo unspecified),n,
CC1CCC(NC(=O)Cn2ccc3cc(S(=O)(=O)N4CCCCC4)ccc32)CC1 (stereo unspecified),n,
SMILES,Methyltransferases,others
Cc1ccc2c(c1)c(-n1cccc1)c1n2CC(C)(C(=O)NC2CCCCC2)N(Cc2ccco2)C1=O (stereo unspecified),n,
COc1ccc(S(=O)(=O)NCC2Cn3cccc3C(=O)N2Cc2ccccc2)cc1 (stereo unspecified),n,
CCOc1cccc(C2c3cccn3-c3sc4c(c3CN2C(=O)NCCC(=O)OC)CCCC4)c1 (stereo unspecified),n,
Cc1ccc(NS(=O)(=O)c2cc3c(cc2Cl)n(C)c(=O)n3C)cc1,n,
O=C(NCc1ccc2c(c1)OCO2)c1ccc2c(=O)[nH]c3c(C(=O)NCC4CCCO4)sc(=S)n3c2c1 (stereo unspecified),n,
Cc1c(NC(=O)c2ccc(C(C)(C)C)cc2)cccc1-c1cn(C)c(=O)c(Nc2ccc(C(=O)N3CCOCC3)cc2)n1,n,
Cc1ccc(CNC(=O)CCCc2nnc3n4nc(-c5ccccc5)nc4c4ccccc4n23)cc1,n,
COc1ccc(NC(=O)CCc2ccnc(N3CCCC3)c2)c(OC)c1,+,MTase-Glo ctr=n
Cc1ccc(S(=O)(=O)NCCc2nc(-c3ccc4c(c3)ncn4C)no2)cc1,n,
Cc1ccc2nc(CN(C)C(=O)C3CCC(=O)N(C4CCCCCC4)C3)[nH]c2c1 (stereo unspecified),+,MTase-Glo ctr=n
O=[S+]1([O-])NC2(CCN(Cc3ccc(F)cc3)CC2)CNc2ccccc21,n,
C=CCn1c(=O)c2ccc(C(=O)NCC(C)C)cc2n2c(=O)n(CC(=O)Nc3ccccc3C)nc12,n,
Cc1cccc(NC(=O)N2CCn3cccc3C2Cc2ccccc2)c1 (stereo unspecified),n,
